Experimental data: PubChem BioAssay (EPA / NIEHS)
Activity calls are given as the source filed them. The calls were made as follows: active = hit-call score of the fitted dose curve at least 0.9, where 1 is the maximum; inactive = score below 0.9.

How the values were obtained:
[1] = read-out: Cyclin D1 (CCND1), CCND1 (gene 595); test: LTEA_HepaRG_CCND1: Life Technologies and Expression Analysis (LTEA) Assay for Cyclin D1 (CCND1) using HepaRG (AID 2283451); settings: mRNA level, 48 h; actives raise or lower the signal;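 as to AC50: differentiated human HepaRG liver cells in serum-free induction medium; TaqMan qRT-PCR transcript level normalised to ACTB GAPDH and POLR2A housekeeping genes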
Procedure, shortened: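 qRT-PCR (Fluidigm 96.96 array) read-out of transcript level, housekeeping-normalized (ACTB/GAPDH/POLR2A). HepaRG cells, 48 h chemical exposure, 8-point half-log series from 100 uM, 0.5% DMSO vehicle; gain or loss relative to DMSO baseline.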

[2] = read-out: catalase (CAT), CAT (gene 847); test: LTEA_HepaRG_CAT: Life Technologies and Expression Analysis (LTEA) Assay for catalase (CAT) using HepaRG (AID 2283452); settings: mRNA level, 48 h; actives raise or lower the signal
Procedure, shortened: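 HepaRG cells in serum-free induction medium, 0.5% DMSO vehicle, exposed 48 h in duplicate over 8 half-log concentrations from 100 uM. CAT mRNA measured by qRT-PCR, normalized to ACTB, GAPDH, POLR2A; bidirectional fit versus DMSO.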

[3] = read-out: flavin-containing dimethylaniline monooxygenases 3 (FMO3), FMO3 (gene 2328); test: LTEA_HepaRG_FMO3: Life Technologies and Expression Analysis (LTEA) Assay for flavin-containing dimethylaniline monooxygenases 3 (FMO3) using HepaRG (AID 2283453); settings: mRNA level, 48 h; actives raise or lower the signal;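 as to AC50: differentiated human HepaRG liver cells in serum-free induction medium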
Procedure, shortened: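 FMO3 transcript quantified by TaqMan qRT-PCR against three housekeeping genes after 48 h chemical exposure of HepaRG cells. Eight-point half-log series, top 100 uM, 0.5% DMSO vehicle; phenobarbital 1mM induction control; up- or down-regulation fitted.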

[4] = read-out: Cytochrome P450 (CYP1A1), CYP1A1 (gene 1543); test: LTEA_HepaRG_CYP1A1: Life Technologies and Expression Analysis (LTEA) Assay for Cytochrome P450 (CYP1A1) using HepaRG (AID 2283454); settings: mRNA level, 48 h; actives raise or lower the signal
Procedure, shortened: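 qRT-PCR read-out: CYP1A1 transcript normalized to three housekeeping genes, fitted bidirectionally against 0.5% DMSO vehicle baseline. Human HepaRG cells, 48 h chemical exposure, 8-point half-log series topping at 100 uM.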

[5] = read-out: CFLAR gene, CFLAR (gene 8837); test: LTEA_HepaRG_CFLAR: Life Technologies and Expression Analysis (LTEA) Assay for CFLAR gene using HepaRG (AID 2283455); settings: mRNA level, 48 h; actives raise or lower the signal
Procedure, shortened: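 qRT-PCR read-out (Fluidigm/TaqMan) of CFLAR mRNA, normalized to three housekeeping genes, in differentiated human HepaRG cells after 48 h chemical exposure; 8-point half-log series from 100 uM in 0.5% DMSO; bidirectional curve fitting versus DMSO.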

[6] = read-out: Forkhead box O1 (FOXO1), FOXO1 (gene 2308); test: LTEA_HepaRG_FOXO1: Life Technologies and Expression Analysis (LTEA) Assay for Forkhead box O1 (FOXO1) using HepaRG (AID 2283456); settings: mRNA level, 48 h; actives raise or lower the signal
Procedure, shortened: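 HepaRG, 48 h exposure, 8-pt half-log series from 100 uM in 0.5% DMSO, duplicates; Fluidigm qRT-PCR mRNA, housekeeping-normalised; bidirectional fit vs DMSO baseline.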

[7] = read-out: growth arrest and DNA damage 45 (GADD45A), GADD45A (gene 1647); test: LTEA_HepaRG_GADD45A: Life Technologies and Expression Analysis (LTEA) Assay for growth arrest and DNA damage 45 (GADD45A) using HepaRG (AID 2283458); settings: mRNA level, 48 h; actives raise or lower the signal
Procedure, shortened: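 Transcript induction or loss, quantified by TaqMan qRT-PCR against three housekeeping genes, is the read-out. HepaRG cells received chemicals for 48 h across eight half-log concentrations from 100 uM in 0.5% DMSO; gain and loss fitted relative to DMSO.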

[8] = read-out: Forkhead box O3 (FOXO3), FOXO3 (gene 2309); test: LTEA_HepaRG_FOXO3: Life Technologies and Expression Analysis (LTEA) Assay for Forkhead box O3 (FOXO3) using HepaRG (AID 2283459); settings: mRNA level, 48 h; actives raise or lower the signal
Procedure, shortened: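 qRT-PCR readout of FOXO3 transcript, normalized to three housekeeping genes (ACTB, GAPDH, POLR2A); gain or loss fitted against 0.5% DMSO vehicle. HepaRG cells, 48 h chemical exposure, 8-point half-log series, top 100 uM.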

[9] = read-out: ABC Transporter (ABCB1), ABCB1 (gene 5243); test: LTEA_HepaRG_ABCB1: Life Technologies and Expression Analysis (LTEA) Assay for ABC Transporter (ABCB1) using HepaRG (AID 2283460); settings: mRNA level, 48 h; actives raise or lower the signal
Procedure, shortened: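 HepaRG, 48 h exposure, 8-pt half-log series from 100 uM, 0.5% DMSO vehicle, duplicates. Readout: ABCB1 transcript by Fluidigm TaqMan qRT-PCR, housekeeping-normalized; bidirectional curve fit vs DMSO baseline.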

[10] = CEETOX_H295R_TESTO: CeeTox H295R High-throughput Steroidogenesis Assay for Testosterone (TESTO) (AID 2283457); settings: actives raise or lower the signal
Procedure, shortened: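 Readout: testosterone quantified by HPLC-MS/MS (C18, ESI positive) after MTBE liquid-liquid extraction of culture medium. Cells were H295R, 48 h chemical exposure per OECD 456 with modifications. Gain or loss of signal fitted relative to DMSO.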

Measured: AC50

Nc1c(Cl)c(Cl)nc(C(=O)O)c1Cl
active: [4] 50 µM
inactive: [1] | [2] | [3] | [5] | [6] | [7] | [8] | [9]

COP(=S)(OC)SCn1nnc2ccccc2c1=O
inactive: [1] | [2] | [3] | [5] | [6] | [10] | [7] | [8] | [9]
active: [4] 50 µM

CC(C)Oc1cccc(NC(=O)c2ccccc2C(F)(F)F)c1
inactive: [1] | [2] | [3] | [5] | [6] | [7] | [8]
active: [4] 81.6 µM | [9] 50 µM

CCCCC(O)(Cn1cncn1)c1ccc(Cl)cc1Cl (configuration not stated)
inactive: [8]
active: [1] 57.7 µM | [2] 73 µM | [3] 75.9 µM | [4] 12.9 µM | [5] 66.5 µM | [6] 80.2 µM | [7] 89.9 µM | [9] 11.8 µM

CCOC(=O)C(C)OC(=O)c1cc(Oc2ccc(C(F)(F)F)cc2Cl)ccc1[N+](=O)[O-] (configuration not stated)
active: [4] 50 µM | [7] 50 µM
inactive: [1] | [2] | [3] | [5] | [6] | [8] | [9]

Cn1c(-c2ccccc2)cc(-c2ccccc2)[n+]1C
inactive: [7]
active: [1] 75.6 µM | [2] 21.9 µM | [3] 50 µM | [4] 75 µM | [5] 82.3 µM | [6] 77.7 µM | [8] 2.57 µM

O=C1C2CC=CCC2C(=O)N1SC(Cl)(Cl)Cl (configuration not stated)
inactive: [1] | [2] | [3] | [5] | [7] | [8] | [9]
active: [4] 38.8 µM | [6] 77.1 µM

N#Cc1c(Cl)cccc1Cl
inactive: [1] | [2] | [3] | [5] | [6] | [7] | [8] | [9]
active: [4] 50 µM

COC(=O)c1c(C(F)F)nc(C(F)(F)F)c(C2=NCCS2)c1CC(C)C
inactive: [1] | [2] | [3] | [4] | [5] | [6] | [8] | [9]
active: [7] 0.0299 µM

C=C(C)CN(CC)c1c([N+](=O)[O-])cc(C(F)(F)F)cc1[N+](=O)[O-]
inactive: [1] | [2] | [3] | [5] | [6] | [7] | [8] | [9]
active: [4] 44.4 µM

COCc1cnc(C2=NC(C)(C(C)C)C(=O)N2)c(C(=O)O)c1 (configuration not stated)
inactive: [1] | [2] | [3] | [5] | [6] | [10] | [7] | [8] | [9]
active: [4] 65.5 µM

O=C(O)c1c(Cl)ccc2cc(Cl)cnc12
inactive: [1] | [2] | [3] | [4] | [5] | [6] | [8] | [9]
active: [7] 0.00381 µM

CC1(C)C(C=C(Cl)Cl)C1C(=O)OC(C#N)c1cccc(Oc2ccccc2)c1 (configuration not stated)
active: [4] 28.8 µM | [9] 50 µM
inactive: [1] | [2] | [3] | [5] | [6] | [7] | [8]

O=P(O)(O)CCCl
inactive: [2] | [3] | [4] | [5] | [6] | [7] | [8] | [9]
active: [1] 0.261 µM

CCCN(CC)CC1COC2(CCC(C(C)(C)C)CC2)O1 (configuration not stated)
active: [4] 50 µM
inactive: [1] | [2] | [3] | [5] | [6] | [7] | [8] | [9]

CCOP(=O)(OCC)Oc1nc(Cl)c(Cl)cc1Cl
inactive: [5] | [6] | [7] | [8] | [9]
active: [1] 80.7 µM | [2] 91.1 µM | [3] 79.3 µM | [4] 73.5 µM

CC(C)(C)C(=O)C(Oc1ccc(Cl)cc1)n1cncn1 (configuration not stated)
active: [4] 37 µM | [9] 7.7 µM
inactive: [1] | [2] | [3] | [5] | [6] | [7] | [8]

COCC(=O)N(c1c(C)cccc1C)C(C)C(=O)OC (configuration not stated)
inactive: [1] | [2] | [3] | [4] | [5] | [6] | [7] | [8] | [9]

CCOP(=S)(OCC)Oc1nc(Cl)n(C(C)C)n1
active: [3] 24.7 µM | [4] 9.25 µM
inactive: [1] | [2] | [5] | [6] | [7] | [8] | [9]

CC1(C)CCC(=Cc2ccc(Cl)cc2)C1(O)Cn1cncn1 (configuration not stated)
inactive: [1] | [2] | [3] | [5] | [6] | [10] | [7] | [8]
active: [4] 11.2 µM | [9] 4.18 µM

CCNP(=S)(OC)O/C(C)=C/C(=O)OC(C)C (configuration not stated)
inactive: [1] | [2] | [3] | [5] | [6] | [7] | [8]
active: [4] 14.3 µM | [9] 13 µM

CN/C(=N\[N+](=O)[O-])NCc1cnc(Cl)s1
inactive: [1] | [2] | [3] | [4] | [5] | [6] | [7] | [8] | [9]

COC(=O)NS(=O)(=O)c1ccc(N)cc1
inactive: [1] | [2] | [3] | [4] | [5] | [6] | [7] | [8] | [9]

CNC(=O)Oc1cccc2ccccc12
inactive: [1] | [2] | [3] | [4] | [5] | [6] | [7] | [8] | [9]

CCOc1nc(C(Cl)(Cl)Cl)ns1
active: [1] 1.18 µM | [3] 0.644 µM | [4] 1.44 µM | [5] 0.912 µM | [6] 1 µM | [7] 1.49 µM | [8] 0.967 µM | [9] 1.05 µM
inactive: [2]

C=CCOC(=O)C(C)(C)OC(=O)c1cc(-n2c(=O)cc(C(F)(F)F)n(C)c2=O)ccc1Cl
inactive: [1] | [2] | [3] | [4] | [5] | [6] | [7] | [8] | [9]

Nc1c(Cl)c(F)nc(OCC(=O)O)c1Cl
inactive: [1] | [2] | [3] | [4] | [5] | [6] | [7] | [8] | [9]

CCCCOCN(C(=O)CCl)c1c(CC)cccc1CC
inactive: [1] | [2] | [3] | [5] | [6] | [7] | [8]
active: [4] 74 µM | [9] 83.7 µM

COP(=O)(OC)O/C(C)=C/C(=O)N(C)C
inactive: [1] | [2] | [3] | [4] | [5] | [6] | [7] | [8] | [9]

CCCC(=NOCC)C1=C(O)CC(CC(C)SCC)CC1=O (configuration not stated)
active: [4] 73.9 µM
inactive: [1] | [2] | [3] | [5] | [6] | [7] | [8] | [9]

Cc1c(COC(=O)[C@@H]2[C@H](/C=C(\Cl)C(F)(F)F)C2(C)C)cccc1-c1ccccc1
active: [4] 33.6 µM | [9] 28.3 µM
inactive: [1] | [2] | [3] | [5] | [6] | [7] | [8]

CCN(CC)C(=O)C(C)Oc1cccc2ccccc12 (configuration not stated)
inactive: [1] | [5] | [6] | [7] | [8] | [9]
active: [2] 81.2 µM | [3] 82.9 µM | [4] 36.9 µM

CNC(=O)N(C)c1nnc(C(C)(C)C)s1
active: [4] 42.9 µM
inactive: [1] | [2] | [3] | [5] | [6] | [7] | [8] | [9]

COc1cc(OC)nc(NC(=O)NS(=O)(=O)c2ncccc2OCC(F)(F)F)n1
inactive: [1] | [2] | [3] | [5] | [6] | [8]
active: [4] 21 µM | [7] 50 µM | [9] 31.3 µM

CCOc1cc(C(C)(C)C)ccc1C1COC(c2c(F)cccc2F)=N1 (configuration not stated)
inactive: [1] | [2] | [3] | [5] | [6] | [10] | [7] | [8]
active: [4] 19.2 µM | [9] 6.97 µM

O=c1n(Cl)c(=O)n(Cl)c(=O)n1Cl
inactive: [1] | [2] | [3] | [5] | [6] | [7] | [8] | [9]
active: [4] 60.2 µM
